Test results from PubChem BioAssay AID1159580 (chemical genetic matrix, 2015).
Among all 5,500 compounds or so, about 2,000 (36%) were called active. Roughly 18% stayed inconclusive and do not appear here. Cut-off read from the data, not from the text of the source: active = normalized growth mostly below about 0.91 (no sharp cut-off); inconclusive = no clear call, values can overlap the other calls; inactive = mostly above about 0.92. Some of the results follow.

Test: chemical genetic growth profiling, strain panel (AID 1159580);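 note: tested at 20 µM; growth read once vehicle control cultures reached saturation at 30 °C; 1 = growth at the plate median or of vehicle wells; lower values mean less growth of the strain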
Settings: S. cerevisiae deletion strains, growth OD

Measured: normalized growth

Cc1csc2ncnc(N/N=C\c3ccccc3Cl)c12
inactive: locus YAR019C, strain CDC15, stronger effect = lower value 0.959 | locus YBL105C, strain PKC1, stronger effect = lower value 0.96 | locus YBR135W, strain CKS1, stronger effect = lower value 0.968 | locus YBR136W, strain MEC1, stronger effect = lower value 0.962 | locus YBR160W, strain CDC28, stronger effect = lower value 0.954 | locus YDL017W, strain CDC7, stronger effect = lower value 0.97 | locus YDL028C, strain MPS1, stronger effect = lower value 0.968 | locus YDL101C, strain DUN1, stronger effect = lower value 0.967 | locus YDL108W, strain KIN28, stronger effect = lower value 0.962 | locus YDL132W, strain cdc53, stronger effect = lower value 0.958 | locus YDL214C, strain PRR2, stronger effect = lower value 0.961 | locus YDR052C, strain DBF4, stronger effect = lower value 0.977 | locus YDR054C, strain cdc34, stronger effect = lower value 0.952 | locus YDR226W, strain ADK1, stronger effect = lower value 0.969 | locus YDR477W, strain SNF1, stronger effect = lower value 0.958 | locus YER123W, strain YCK3, stronger effect = lower value 0.931 | locus YER133W, strain GLC7, stronger effect = lower value 0.967 | locus YFL009W, strain cdc4, stronger effect = lower value 0.958 | locus YFL029C, strain CAK1, stronger effect = lower value 0.956 | locus YFR003C, strain YPI1, stronger effect = lower value 0.96 | locus YFR019W, strain FAB1, stronger effect = lower value 0.979 | locus YFR028C, strain CDC14, stronger effect = lower value 0.955 | locus YGR040W, strain KSS1, stronger effect = lower value 0.942 | locus YGR052W, strain FMP48, stronger effect = lower value 1.03 | locus YGR092W, strain DBF2, stronger effect = lower value 0.917 | locus YHR030C, strain SLT2, stronger effect = lower value 1.01 | locus YHR079C, strain IRE1, stronger effect = lower value 0.997 | locus YHR082C, strain KSP1, stronger effect = lower value 1.05 | locus YHR205W, strain SCH9, stronger effect = lower value 0.968 | locus YIL147C, strain SLN1, stronger effect = lower value 0.968 | locus YJL095W, strain BCK1, stronger effect = lower value 0.994 | locus YJL128C, strain PBS2, stronger effect = lower value 0.946 | locus YJL157C, strain FAR1, stronger effect = lower value 0.947 | locus YJR016C, strain ILV3, stronger effect = lower value 0.956 | locus YJR066W, strain TOR1 (second series), stronger effect = lower value 0.918 | locus YJR066W, strain TOR1, stronger effect = lower value 1.05 | locus YKL048C, strain ELM1, stronger effect = lower value 0.976 | locus YKL067W, strain YNK1, stronger effect = lower value 0.947 | locus YKL101W, strain HSL1, stronger effect = lower value 0.951 | locus YKL193C, strain SDS22, stronger effect = lower value 0.957 | locus YKL203C, strain TOR2, stronger effect = lower value 1 | locus YLR113W, strain HOG1, stronger effect = lower value 0.882 | locus YLR133W, strain CKI1, stronger effect = lower value 0.951 | locus YLR403W, strain SFP1, stronger effect = lower value 0.931 | locus YML070W, strain DAK1, stronger effect = lower value 0.935 | locus YMR001C, strain CDC5, stronger effect = lower value 0.957 | locus YMR205C, strain PFK2 (second series), stronger effect = lower value 0.973 | locus YMR277W, strain FCP1, stronger effect = lower value 0.966 | locus YNL006W, strain LST8, stronger effect = lower value 0.973 | locus YNL020C, strain ARK1, stronger effect = lower value 0.958 | locus YNL161W, strain CBK1, stronger effect = lower value 0.956 | locus YNL183C, strain NPR1, stronger effect = lower value 1.02 | locus YNL207W, strain RIO2, stronger effect = lower value 0.965 | locus YNL222W, strain SSU72, stronger effect = lower value 0.961 | locus YNL307C, strain MCK1 (second series), stronger effect = lower value 0.962 | locus YOL078W, strain AVO1, stronger effect = lower value 0.957 | locus YOL136C, strain PFK27, stronger effect = lower value 0.942 | locus YOR061W, strain CKA2, stronger effect = lower value 0.973 | locus YOR119C, strain RIO1, stronger effect = lower value 1.01 | locus YOR231W, strain MKK1, stronger effect = lower value 0.927 | locus YOR329C, strain SCD5, stronger effect = lower value 0.96 | locus YPL031C, strain PHO85, stronger effect = lower value 0.959 | locus YPL153C, strain RAD53, stronger effect = lower value 0.944 | locus YPL204W, strain HRR25, stronger effect = lower value 0.936 | locus YPL209C, strain IPL1, stronger effect = lower value 0.949 | locus YPL256C, strain CLN2, stronger effect = lower value 0.901 | locus YPR025C, strain CCL1, stronger effect = lower value 0.968 | locus YPR106W, strain ISR1, stronger effect = lower value 0.955 | locus YPR111W, strain DBF20, stronger effect = lower value 0.943 | strain NNK1, stronger effect = lower value 0.959 | strain TSCII, stronger effect = lower value 0.957
